Results taken from PubChem BioAssay AID1159580 (chemical genetic matrix, 2015).
Screen size: about 5,500 compounds; about 2,000 (36%) were called active. Roughly 18% stayed inconclusive and do not appear here. Cut-off read from the data, not from the text of the source: active = normalized growth mostly below about 0.91 (no sharp cut-off); inconclusive = no clear call, values can overlap the other calls; inactive = mostly above about 0.92. Some of the results follow.

Assay: chemical genetic growth profiling, strain panel (AID 1159580);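 note: tested at 20 µM; growth read once vehicle control cultures reached saturation at 30 °C; 1 = growth at the plate median or of vehicle wells; lower values mean less growth of the strain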
Settings: S. cerevisiae deletion strains, growth OD

Measured: normalized growth

C[C@]12CCC3c4ccc(OS(=O)(=O)O)cc4CCC3C1CCC2=O (some centres undefined)
inactive: locus YAL021C, strain ccr4, hits give low values 0.957 | locus YAL026C, strain drs2, hits give low values 1.01 | locus YAL030W, strain snc1, hits give low values 0.986 | locus YBL061C, strain skt5, hits give low values 0.967 | locus YBR009C, strain hhf1, hits give low values 1.02 | locus YBR023C, strain chs3, hits give low values 0.987 | locus YBR171W, strain sec66, hits give low values 1 | locus YBR231C, strain swc5, hits give low values 1.01 | locus YBR279W, strain paf1, hits give low values 0.999 | locus YCL011C, strain gbp2, hits give low values 0.998 | locus YCL016C, strain dcc1, hits give low values 0.986 | locus YCL061C, strain MRC1, hits give low values 1.01 | locus YCL069W, strain vba3, hits give low values 0.995 | locus YCR088W, strain abp1, hits give low values 0.998 | locus YDL005C, strain med2, hits give low values 0.978 | locus YDL040C, strain nat1, hits give low values 1 | locus YDR001C, strain nth1, hits give low values 0.995 | locus YDR069C, strain doa4, hits give low values 0.989 | locus YDR137W, strain rgp1, hits give low values 0.976 | locus YDR159W, strain sac3, hits give low values 1 | locus YDR195W, strain ref2 0.999 | locus YDR297W, strain sur2, hits give low values 1 | locus YDR334W, strain swr1, hits give low values 0.993 | locus YDR335W, strain msn5, hits give low values 1 | locus YDR392W, strain spt3, hits give low values 0.923 | locus YEL003W, strain gim4, hits give low values 0.998 | locus YEL037C, strain rad23, hits give low values 1.01 | locus YEL061C, strain CIN8 (second series), hits give low values 1.03 | locus YER015W, strain faa2, hits give low values 0.993 | locus YER016W, strain bim1, hits give low values 0.962 | locus YER111C, strain swi4, hits give low values 0.959 | locus YER155C, strain BEM2 (second series), hits give low values 1 | locus YFR010W, strain ubp6, hits give low values 1.02 | locus YGL167C, strain pmr1, hits give low values 1 | locus YGL173C, strain kem1, hits give low values 0.97 | locus YGL227W, strain vid30, hits give low values 0.981 | locus YGL240W, strain doc1, hits give low values 0.983 | locus YGL253W, strain hxk2, hits give low values 0.996 | locus YHR013C, strain ard1, hits give low values 0.939 | locus YHR027C, strain rpn1, hits give low values 1.01 | locus YHR030C, strain SLT2, hits give low values 0.961 | locus YHR079C, strain IRE1, hits give low values 0.961 | locus YHR142W, strain chs7, hits give low values 0.983 | locus YJL092W, strain hpr5, hits give low values 1 | locus YJL095W, strain BCK1 (second series), hits give low values 0.977 | locus YJL095W, strain BCK1, hits give low values 0.992 | locus YJL115W, strain asf1, hits give low values 0.995 | locus YJL129C, strain trk1, hits give low values 0.958 | locus YJL154C, strain vps35, hits give low values 0.974 | locus YJL164C, strain tpk1, hits give low values 0.996 | locus YJL166W, strain qcr8, hits give low values 1.01 | locus YJR066W, strain TOR1, hits give low values 0.942 | locus YKL160W, strain elf1, hits give low values 0.928 | locus YKR026C, strain gcn3, hits give low values 1 | locus YKR091W, strain srl3, hits give low values 0.991 | locus YLL001W, strain dnm1, hits give low values 1.02 | locus YLL026W, hits give low values 1.02 | locus YLL041C, strain sdh2, hits give low values 0.991 | locus YLR027C, strain aat2, hits give low values 1.01 | locus YLR113W, strain HOG1, hits give low values 1.02 | locus YLR221C, strain rsa3, hits give low values 1.04 | locus YLR258W, strain gsy2, hits give low values 1 | locus YLR262C, strain YPT6 (second series), hits give low values 0.984 | locus YLR320W, strain mms22, hits give low values 1.01 | locus YLR342W, strain FKS1, hits give low values 0.971 | locus YLR357W, strain rsc2, hits give low values 0.983 | locus YLR370C, strain arc18, hits give low values 1.01 | locus YLR384C, strain iki3, hits give low values 0.981 | locus YML120C, strain ndi1, hits give low values 1 | locus YMR058W, strain fet3, hits give low values 1.01 | locus YMR125W, strain sto1, hits give low values 0.97 | locus YMR129W, hits give low values 1.01 | locus YMR205C, strain PFK2, hits give low values 1 | locus YMR231W, strain pep5, hits give low values 0.995 | locus YNL071W, strain lat1, hits give low values 1.02 | locus YNL183C, strain NPR1, hits give low values 0.975 | locus YNL209W, strain ssb2, hits give low values 0.985 | locus YNL248C, strain rpa49, hits give low values 0.89 | locus YNL322C, strain KRE1 (second series), hits give low values 0.948 | locus YNR049C, strain mso1, hits give low values 0.99 | locus YOR001W, strain rrp6, hits give low values 1.03 | locus YOR070C, strain gyp1, hits give low values 0.987 | locus YOR080W, strain dia2, hits give low values 0.991 | locus YOR083W, strain WHI5, hits give low values 0.912 | locus YOR106W, strain vam3, hits give low values 0.971 | locus YOR231W, strain MKK1, hits give low values 1 | locus YOR265W, strain rbl2, hits give low values 1.01 | locus YOR270C, strain vph1, hits give low values 0.917 | locus YOR290C, strain snf2, hits give low values 0.977 | locus YPL051W, strain arl3, hits give low values 0.987 | locus YPL078C, strain atp4, hits give low values 0.965 | locus YPL106C, strain sse1, hits give low values 0.968 | locus YPL240C, strain hsp82, hits give low values 0.999 | locus YPL256C, strain CLN2, hits give low values 0.982
